Compound activity as filed in PubChem.
Neddylation inh: inhibitors of cullin neddylation, primary screen, biochemical, TR-FRET, uHTS, NAE and Ubc12; 360,000 compounds, 0.58% hits; calls only at 25 µM; NEDD8-conjugating enzyme Ubc12 (Homo sapiens) + NEDD8-activating enzyme E1 regulatory …; in the data active = inhibition above about 36%
PKA-R1A act: activators of PKA-R1A holoenzyme, primary screen, biochemical, fluorescence polarization, Cy5-IP20, bovine R1A, mouse PKAc; cAMP-dependent protein kinase type I-alpha regulatory subunit (Bos taurus) + …; PKA-R1A dissociation; scaled: DMSO 0%, 113 µM cGMP 100%; activation, % at 11.4 µM; 340,000 compounds, 0.083% hits;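 active = percent activation above the mean of all tested compounds plus 3 SD, cut at about 19% in these data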;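 note: higher means more PKAc released from R1A so a rise in polarization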
PKA-R2B act: activators of PKA-R2B holoenzyme, primary screen, biochemical, fluorescence polarization, Cy5-IP20, human; cAMP-dependent protein kinase catalytic subunit beta (Homo sapiens) + cAMP-dependent …; PKA-R2B holoenzyme dissociation; R2B truncated from residue 108, S112A mutant; 0% DMSO only, 100% 113 µM cGMP; activation, % at 11.4 µM; 340,000 compounds, 0.079% hits; AID 504700, 2011;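 active = activation above a cutoff set at the mean over all compounds plus 3 SD, cut at about 18% in these data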;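 note: higher means more holoenzyme dissociation and a rise in polarization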
PolyA inh: polyadenylation inhibitors in yeast reporter cells, primary screen, luminescence, S. cerevisiae; S. cerevisiae SKY197-pL101 polyadenylation reporter, beta-gal luminescence; efflux-impaired pdr1/pdr3 knockout yeast; score 100 = 6 SD above DMSO; activity score, % at 12 µM; 300,000 compounds, 0.02% hits;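 active = lowest replicate activity score at least 50, where 100 means six control SD above control mean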;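 note: yeast exposed to compound for 9 h at 30 °C; higher score means more reporter readthrough which indicates perturbed polyadenylation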
R1A FP artifact: FP signal interference without PKA proteins, confirmation, artefact control for PKA-R1A activator project, biochemical, fluorescence polarization, triplicate; shares compounds with PKA-R1A act; 280 compounds, 7% hits; AID 504799, 2011; Cy5-IP20 peptide alone, fluorescence polarization artifact counterscreen; activation, % at 11.4 µM;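 active = mean activation over triplicate runs exceeds the adjusted cutoff derived for the parent primary screen, cut at about 19% in these data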;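 note: no PKA protein present so any polarization rise reflects compound interference; 0% = tracer peptide mix alone and 100% = mix with added PKA catalytic subunit; higher means stronger polarization artifact and likely false positive in parent screen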
PKA-R1A confirm: activators of PKA-R1A holoenzyme, confirmation, biochemical, fluorescence polarization, Cy5-IP20, triplicate; shares compounds with PKA-R1A act; PKA-R1A holoenzyme dissociation; activation, % at 11.4 µM; 280 compounds, 9% hits;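 active = mean activation over replicate wells exceeds the adjusted hit threshold taken from the earlier primary screen, cut at about 20% in these data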;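 note: 0% = holoenzyme mix with DMSO only and 100% = cGMP-activated control wells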
Target sequence (P00514 whole entry, looked up): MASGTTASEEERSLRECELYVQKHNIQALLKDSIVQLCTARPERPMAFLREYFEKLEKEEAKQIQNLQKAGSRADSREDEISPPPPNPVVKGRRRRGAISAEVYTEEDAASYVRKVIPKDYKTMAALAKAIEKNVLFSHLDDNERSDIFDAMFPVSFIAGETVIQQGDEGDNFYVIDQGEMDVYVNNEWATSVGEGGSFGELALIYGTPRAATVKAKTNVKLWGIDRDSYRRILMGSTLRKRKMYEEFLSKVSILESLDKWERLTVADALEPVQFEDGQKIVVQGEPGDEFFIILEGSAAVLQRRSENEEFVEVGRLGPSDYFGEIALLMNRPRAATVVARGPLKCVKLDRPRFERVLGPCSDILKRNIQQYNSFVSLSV
* marks the source's active call; other numbers are inactive results. A selection: hits, their analogues and other compounds. The true share with any hit is near 0.72%.

Results for Cc1ccc(NC(=O)C2CC(=O)n3c(nc4ccccc43)N2)cc1C (stereo not given) ?
Neddylation inh: inactive; PKA-R1A act: 19*; PKA-R2B act: -6; PolyA inh: 7; R1A FP artifact: 2; PKA-R1A confirm: 5

What do the screens show for `Cc1ccccc1NC(=O)NNC(=O)c1ccc2ccccc2c1`?
Neddylation inh: inactive; PKA-R1A act: -19; PKA-R2B act: 5; PolyA inh: 20

What do the screens show for `CN(C)c1ccc(Cc2ccc(N(C)C)cc2)cc1`?
Neddylation inh: inactive; PKA-R1A act: 21*; PKA-R2B act: -3; R1A FP artifact: -2; PKA-R1A confirm: 0

How did Cc1sc2ncnc(N/N=C/c3ccccc3O)c2c1C do in these assays?
Neddylation inh: active; PKA-R1A act: 11; PKA-R2B act: 3; PolyA inh: 3

Results for CN(CCOc1ccc(Cl)cc1)C(=O)c1ccccc1SCC(=O)N1CCCC1 ?
Neddylation inh: inactive; PKA-R1A act: 21*; PKA-R2B act: 8; R1A FP artifact: 8; PKA-R1A confirm: 2

What do the screens show for `Nc1ncnc2c1ncn2[C@@H]1O[C@H](CNCc2ccccc2)[C@@H](O)[C@H]1O`?
Neddylation inh: inactive; PKA-R1A act: -9; PKA-R2B act: -6

Results for CCOc1ccc(S(=O)(=O)N2CCN(CC(O)COc3cccc([N+](=O)[O-])c3)CC2)cc1 (stereo not given) ?
Neddylation inh: inactive; PKA-R1A act: -10; PKA-R2B act: -2; PolyA inh: 11

Results for O=C(NCc1nc2ccccc2[nH]1)C1=C[C@H](c2ccc(C(F)(F)F)cc2)C[C@H](OCc2ccc(CO)cc2)O1 ?
Neddylation inh: inactive; PKA-R1A act: 20*; PKA-R2B act: 14; PolyA inh: -18; R1A FP artifact: 29*; PKA-R1A confirm: 18

Results for Cc1sc(NC(=O)C2CCCCC2C(=O)O)c(C(N)=O)c1-c1ccccc1 (stereo not given) ?
Neddylation inh: inactive; PKA-R1A act: 19*; PKA-R2B act: 5; PolyA inh: 16; R1A FP artifact: 3; PKA-R1A confirm: 1

How did CCCCn1c(SCC(=O)NC(=O)Cc2ccccc2)nc2ccccc2c1=O do in these assays?
Neddylation inh: inactive; PKA-R1A act: -14; PKA-R2B act: -10

How did CCCC(=O)Nc1ccc(NC(=O)C2CC2)cn1 do in these assays?
Neddylation inh: inactive; PKA-R1A act: -2; PKA-R2B act: -5; PolyA inh: 20

What do the screens show for `N#Cc1ccc(CN2CCN(C(=O)c3cc(C4CC4)nn3-c3ccccc3)CC2)cc1`?
Neddylation inh: inactive; PKA-R1A act: 1; PKA-R2B act: -7

Results for O=C(/C=C/c1ccco1)NCC1COc2ccccc2O1 (stereo not given) ?
Neddylation inh: inactive; PKA-R1A act: 19*; PKA-R2B act: 8; PolyA inh: 6; R1A FP artifact: -5; PKA-R1A confirm: -4

How did COC(=O)CNC(=O)COc1ccccc1 do in these assays?
Neddylation inh: inactive; PKA-R1A act: 20*; PKA-R2B act: 4; PolyA inh: -2; R1A FP artifact: -3; PKA-R1A confirm: -1

How did CCN(CC)CCOC(=O)C(Cc1ccco1)Cc1cccc2ccccc12 (stereo not given) do in these assays?
Neddylation inh: inactive; PKA-R1A act: 24*; PKA-R2B act: -3; PolyA inh: 1; R1A FP artifact: 1; PKA-R1A confirm: 0

Results for CCOC(=O)c1ccc(NC(=S)N2CCN(c3ccc(N4CCOCC4)nn3)CC2)cc1 ?
PKA-R1A act: 6; PKA-R2B act: 2; PolyA inh: -1

What do the screens show for `Cc1csc(NC(=O)C(C)Oc2ccc(Cl)cc2C)n1` (stereo not given)?
Neddylation inh: inactive; PKA-R1A act: -11; PKA-R2B act: -7

What do the screens show for `CC1=CC(=O)C(C(C)C)=C/C1=N\OC(=O)c1cccc2nc(C)oc12`?
Neddylation inh: inactive; PKA-R1A act: 19*; PKA-R2B act: -1; PolyA inh: -1; R1A FP artifact: 2; PKA-R1A confirm: 2

What do the screens show for `CCCCn1c(N)c(N(CCOC)C(=O)c2cccc(S(=O)(=O)N(CC)c3ccccc3)c2)c(=O)[nH]c1=O`?
Neddylation inh: inactive; PKA-R1A act: 0; PKA-R2B act: -3; PolyA inh: -3

Results for CN(C)c1ccc(/C=N/NC(=O)CN2CCN(c3ccc(F)cc3)CC2)cc1 ?
PolyA inh: 13

Results for CCN(CC1COc2ccccc2O1)C(=S)NC1CC2CCC1C2 (stereo not given) ?
Neddylation inh: inactive; PKA-R1A act: -3; PKA-R2B act: -5; PolyA inh: -23

How did COc1cccc(CNS(=O)(=O)c2c(C)[nH]c(C)c2C(=O)N2CCCC2)c1 do in these assays?
Neddylation inh: inactive; PKA-R1A act: 0; PKA-R2B act: -8; PolyA inh: 5

What do the screens show for `O=C(COc1ccccc1Cl)NCCc1ccc2c(c1)OCCO2`?
Neddylation inh: inactive; PKA-R1A act: 21*; PKA-R2B act: -10; PolyA inh: 7; R1A FP artifact: -3; PKA-R1A confirm: 4

Results for CC(OC(=O)CCOc1ccccc1)C(=O)Nc1ccc(Cl)cn1 (stereo not given) ?
Neddylation inh: inactive; PKA-R1A act: 22*; PKA-R2B act: -5; PolyA inh: 6; R1A FP artifact: -2; PKA-R1A confirm: -2

What do the screens show for `COC(=O)c1ccccc1NC(=O)C(=O)NCC1CCCO1` (stereo not given)?
Neddylation inh: inactive; PKA-R1A act: 8; PKA-R2B act: 6; PolyA inh: 2

What do the screens show for `COc1ccc(C(=O)N2CCCC(Nc3ccc(C)c(C)c3)C2)c(OC)n1` (stereo not given)?
Neddylation inh: inactive; PKA-R1A act: 23*; PKA-R2B act: 12; PolyA inh: 8; R1A FP artifact: 2; PKA-R1A confirm: -4

How did CN1CCc2c(sc(NC(=O)c3ccc4ccccc4c3)c2C(N)=O)C1 do in these assays?
Neddylation inh: inactive; PKA-R1A act: -2; PKA-R2B act: -4; PolyA inh: 12

What do the screens show for `COc1ccc(COc2ccc(S(=O)(=O)N3CCCC3)cc2C(N)=O)cc1F`?
Neddylation inh: inactive; PKA-R1A act: -5; PKA-R2B act: -6; PolyA inh: 16

How did COc1ccc(/C=C2\SC(=O)N(CC(=O)Nc3ccc(O)cc3)C2=O)cc1OC do in these assays?
PKA-R1A act: 23*; PKA-R2B act: 17; PolyA inh: 25; R1A FP artifact: 18; PKA-R1A confirm: 23*
